The list is not random: actives were taken first. Their share in the collection is about 1.5%.
CRFR2-BP ag – agonists of CRF-BP/CRF-R2 complex, primary screen, cell-based, HEK293, calcium dye fluorescence, uHTS. calcium dye fluorescence (FLIPR); percent of saturating CRF peptide response. activation, % at 13.2 µM. CRF-binding protein / CRF receptor 2 complex (human). 0.46% of 350,000 active;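 active = activation of at least 50%, plus an integration ratio under a set limit after plate pattern correction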;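 note: plate controls were neutral control wells without compound for no effect and CRF at EC100 for full effect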
cardiac RTF act – cardiac RTF calcium sensitivity activators, primary screen, biochemical, IANBD-TnC fluorescence, EC20 calcium; Troponin I, cardiac muscle (Homo sapiens) + Troponin T, cardiac muscle (Homo sapiens) + …; 0.24% of 340,000 active; IANBD-labeled TnC RTF fluorescence at EC20 calcium; 0% EC20 calcium, 100% full calcium; activation, % at 7.2 µM; AID 493008, 2010;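 active = activation above the mean over all tested compounds plus 3 SD, cut at about 30% in these data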;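 note: rise in fluorescence read as greater calcium sensitivity of cardiac thin filaments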
IDE cell inh – human IDE inhibitors in live cells, primary screen, fluorescence polarization, HEK cells, FAbetaB substrate. Insulin-degrading enzyme (Homo sapiens), P14735. FAbetaB cleavage. inhibition, % at 5.59 µM. 0.41% of 320,000 active;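 active = percent inhibition above the average of all tested compounds plus 3 SD, set per screening campaign, cut at about 16% in these data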;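 note: IDE supplied by intact live HEK cells; FP after avidin binding of uncleaved biotin substrate so inhibition keeps polarization high; 0% = DMSO wells and 100% = 60 µM reference IDE inhibitor Ii1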
CRFR2-BP antag – antagonists of CRF-BP/CRF-R2 complex, primary screen, cell-based, HEK293, calcium dye fluorescence, uHTS | CRF-induced calcium fluorescence | inhibition, % at 11.8 µM | 0.59% of 350,000 active | AID 588475, 2011;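 active = inhibition of the ligand-induced calcium signal above about 50% at the single tested concentration, limit read from the data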
RTF Ca sens inh – cardiac RTF calcium sensitivity inhibitors, primary screen, biochemical, IANBD-TnC fluorescence, EC70 calcium; IANBD-labeled cardiac RTF, Ca2+ fluorescence; inhibition, % at 7.15 µM; Troponin I, cardiac muscle (Homo sapiens) + Troponin T, cardiac muscle (Homo sapiens) + …; 0.12% of 340,000 active;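 active = inhibition above the mean inhibition of all tested compounds plus 3 SD, cut at about 17% in these data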;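 note: assay run at fixed EC70 calcium of 1.6 mM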
IDE cell activ – human IDE activators in live cells, primary screen, fluorescence polarization, HEK cells, FAbeta-B substrate | activation, % at 5.96 µM | AID 493087, 2011 | 0.073% of 340,000 active | FAbeta-B cleavage; 0% vehicle, 100% cell-free pure enzyme wells | Insulin-degrading enzyme (Homo sapiens), P14735;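 active = activation above the mean of all tested compounds plus 3 SD, set per screening campaign, cut at about 17% in these data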
Numbers without * were called inactive; i = inactive; x = no result given.

SMILES	CRFR2-BP ag	cardiac RTF act	IDE cell inh	CRFR2-BP antag	RTF Ca sens inh	IDE cell activ
CCOC(=O)N1CCN(C(=O)/C(=C/c2ccc(N(C)C)cc2)NC(=O)c2ccccc2)CC1	-0.7	-2.9	0.3	-5.7	-7.8	3.7
COc1ccc(C=NNc2ccc([N+](=O)[O-])cc2S(=O)(=O)Nc2ccccc2C(=O)O)cc1OC	0.6	2.0	5.6	39.2	-7.7	3.0
CN1C(=O)/C(=C\c2ccc(N(C)C)cc2)OC1=S	210.9*	45.7*	x	-186.7	-131.8	-124.1
COc1ccccc1/C=C1/SC(=S)N(CCC(=O)Nc2cccnc2)C1=O	2.7	1.9	3.2	-7.9	-7.3	1.1
Cc1c(CC(Cl)(Cl)Cl)c2c(n1O)CC(C)(C)CC2=O	55.0*	-4.0	3.0	74.3*	1.2	2.1
CC1(C)CC(=O)N(c2cc(Cl)ccc2Cl)C(=O)C1	-2.0	-0.4	0.4	-3.2	-4.7	3.7
CC(=O)c1ccc(N2CCN(C(=O)/C=C/c3ccc(S(=O)(=O)N4CCOCC4)cc3)CC2)cc1	-1.8	5.6	3.8	6.5	-6.5	-0.3
c1ccc(-c2nnc(SCc3nc4ccccc4[nH]3)n2Cc2ccco2)cc1	-1.9	-2.0	8.8	-4.9	-5.4	-6.0
O=C1S/C(=C/c2ccc(N3CCOCC3)o2)C(=O)N1Cc1c(F)cccc1Cl	84.0*	144.9*	5.1	-42.9	-53.5	-53.9
Cc1cc(=O)n2[nH]c(Nc3cccc(Cl)c3)nc2n1	116.1*	3.4	1.2	-13.4	-1.9	3.5
Cc1ccc2[nH]c3c(NCc4ccccc4)ncnc3c2c1	10.7	x	x	9.5	x	x
CC1(O)c2ccccc2C(=O)N1CCc1ccccc1F (stereo unspecified)	-4.2	0.7	0.5	58.6*	-4.3	2.4
O=C(Nc1ccc(S(=O)(=O)N2CCOCC2)cc1)c1ccc(Cl)c([N+](=O)[O-])c1	-0.1	-2.7	x	56.3*	-2.7	-1.0
O=C1C(=Cc2ccc(Br)o2)C(=O)c2ccccc21	1.1	-35.7	2.1	15.0	33.1*	0.8
O=C(COC(=O)CC(c1ccccc1)c1ccccc1)NCc1ccc(Cl)cc1	160.1*	-4.0	4.3	-171.2	6.7	2.4
COCC(C)n1c(COc2ccccc2F)nnc1SCC(=O)Nc1oc(C)c2c(C)n[nH]c(=O)c12 (stereo unspecified)	0.6	-1.6	10.0	16.2	-0.2	-4.7
O=C(NCCCc1ccccc1)c1cccc([N+](=O)[O-])c1	-5.4	4.3	2.4	55.0*	2.0	5.4
O=C(O)c1ccc(N=Nc2c(O)[nH]c3ccc(Br)cc23)cc1	0.6	-2.6	3.1	-6.1	0.5	-2.8
COc1ccc(C2(NC(C)=O)CCN(C(=O)c3cccs3)CC2)cc1	-1.1	-1.4	0.3	2.8	-13.9	-0.3
COc1ccc(C(C)=O)cc1COC(=O)c1cccnc1SC	-6.2	3.1	-1.3	11.8	-4.3	3.4
CCC(=O)N(Cc1c(C)nn(-c2ccccc2)c1Cl)c1ccc(Cl)cc1	-1.5	1.1	1.4	67.5*	1.7	-0.8
O=C1/C(=C\c2cc(Cl)c(O)c(Cl)c2)SC(=S)N1Cc1ccccc1	186.6*	525.3*	x	-118.5	i	-116.1
Cc1ccc(O)c(C(=O)c2cc(C#N)c3nc4ccccc4n3c2)c1	66.4*	1.6	12.3	-133.5	-11.0	-79.0
COc1cc(/C=C(\C#N)c2nc3c(s2)CCCC3)ccc1O	x	x	145.6*	x	x	x
COc1ccccc1NC(=O)Nc1nc(C(C)(C)C)cs1	1.2	2.6	0.9	-26.3	-6.4	5.1
SMILES	CRFR2-BP ag	cardiac RTF act	IDE cell inh	CRFR2-BP antag	RTF Ca sens inh	IDE cell activ
COc1ccc(-c2nn(-c3ccccc3)cc2/C=C2/SC(=S)N(CCC(=O)O)C2=O)c(C)c1	-0.9	-9.8	-11.0	52.0*	1.9	2.8
COc1cc(C2Nc3cccc4cccc(c34)N2)cc(OC)c1O	-0.3	-2.5	-5.8	-7.5	1.9	28.0*
O=C(CC1SCCNC1=O)NCc1ccccc1 (stereo unspecified)	1.2	x	x	-4.9	x	x
Cc1cccc(Cn2c(C(=O)OC(C)C)cc3c2ccn3C)c1	-1.9	6.6	0.6	4.2	-2.8	-0.7
CCOC(=O)c1[nH]c2ccccc2c1NC(=O)Nc1ccc(OC)cc1	-8.4	5.8	-2.8	84.8*	0.7	3.5
CCc1ccccc1NC(=O)NC(C)c1ccc2c(c1)OCO2 (stereo unspecified)	-3.0	5.0	-0.9	60.8*	0.0	-1.6
COc1ccccc1OCCNC(=O)C1CC(=O)N(Cc2ccc(C)cc2)C1 (stereo unspecified)	1.3	-2.5	11.5	9.8	-3.5	5.3
COc1cc([N+](=O)[O-])ccc1N/C=C/C(=O)c1cccs1	83.9*	287.5*	9.0	-116.9	-492.7	2.3
O=C(CC(NC(=O)OCc1ccccc1)C(=O)OCc1ccccc1)OCc1ccccc1 (stereo unspecified)	6.5	3.7	x	88.2*	-6.9	4.2
O=C(Nc1cnc2ccccn2c1=O)c1ccc(Cl)cc1Cl	1.7	3.9	7.1	4.2	-10.5	2.8
CC1CCCN(S(=O)(=O)CCNC(=O)c2ccccc2)C1 (stereo unspecified)	0.3	5.5	3.7	30.6	-8.4	5.1
NS(=O)(=O)c1ccc(CCNC(=O)COC(=O)CCc2c[nH]c3ccccc23)cc1	75.7*	-1.6	3.6	-38.9	-0.9	5.1
CC(=O)Nc1ccc2c(=O)n(-c3ccccc3)sc2c1	6.7	x	x	-4.1	x	x
CC(C)Cc1ccc(CN2CCCC(NC(=O)CCN3CCCCC3=O)C2)cc1 (stereo unspecified)	1.8	0.5	4.7	-9.9	-8.0	-1.9
COc1ccc(NC(=O)C2CCN(S(=O)(=O)c3ccc4c(c3)CC(C)N4C(C)=O)CC2)c(OC)c1 (stereo unspecified)	0.5	-3.4	4.2	-0.9	2.9	3.4
CC(CCN1CCN(c2ccc(F)cc2)CC1)c1ccccc1 (stereo unspecified)	0.3	-2.4	1.5	-5.3	-4.4	-1.9
O=C(C1CCCN(Cc2ccccc2[N+](=O)[O-])C1)N1CCCCC1 (stereo unspecified)	-3.0	-6.6	-1.4	28.0	-4.2	8.2
Nc1nc2n(n1)C(c1cccc(Br)c1)CC(c1ccc(F)cc1)N2 (stereo unspecified)	54.3*	5.9	1.3	-63.0	-2.8	-4.7
